Source: ChEMBL document CHEMBL1157539, “Thousands of chemical starting points for antimalarial lead identification” (Nature, 2010)
“And” between values parts separate entries of the source, which are not always exact repeats. Identical values can stand only once.

Columns and labels:
Assay type in all cases: functional
Plasmodium falciparum [1] = assay: GSK_TCMDC: Inhibition of Plasmodium falciparum 3D7 in whole red blood cells, using parasite LDH activity as an index of growth. Test compounds present at 2uM
Plasmodium falciparum [2] = assay: GSK_TCMDC: Inhibition of Plasmodium falciparum Dd2 in whole red blood cells, using parasite LDH activity as an index of growth. Test compounds present at 2uM
HepG2 = assay: GSK_TCMDC: Percent inhibition of human HepG2 cell line. Test compounds present at 10uM.

SMILES | Inhibition (Plasmodium falciparum [1]) | Inhibition (Plasmodium falciparum [2]) [%] | Inhibition (HepG2) [%]
CC(C)(C)CN1C(=O)C(c2ccccc2)(c2ccccc2)N=C1N.O=CO | 98% | 94 | 32
CC(=O)N[C@H](C(=O)Nc1ccc(-c2ccc(-c3nc4cc(C(F)(F)F)ccc4[nH]3)cc2)cc1)C(C)C | 88% | 76 | 24
Cn1cnc(CCNC(=O)c2ccc(-c3ccc(-c4nc5cc(F)ccc5[nH]4)cc3)cc2)c1 | 92% | 15 | 17
Cc1cccc2nc(-c3ccc(-c4ccc(CNCCNC(=O)c5ccnn5C)cc4)s3)[nH]c12.O=C(O)C(F)(F)F | 100% | 97 | 20
O=C1Nc2cccc3c2C1(CCCCN1CCC(c2cc4ccncc4[nH]2)CC1)CCC3 (configuration not stated) | 99% and 97% | 0 | 0
O=C(Nc1ccc(Cl)cc1)N1CCN(C2CCCCC2)CC1 | 93% | 0 | 17
Cc1ccc2c(=O)cc(CCc3cccc(F)c3F)n(CC(=O)N(Cc3ccc(-c4ccc(C(F)(F)F)cc4)cc3)C3CCN(C)CC3)c2n1.O=C(O)C(O)C(O)C(=O)O | 86% | 76 | 49
Cc1cc2nc(-c3ccc(C(=O)NCCCc4ccccc4)cc3)[nH]c2cc1C | 91% | 5 | 7
NC1CCN(Cc2ccc(-c3ccc(-c4nc5cc(F)ccc5[nH]4)cc3)cc2)C1.O=C(O)C(F)(F)F (configuration not stated) | 98% | 99 | 41
CN(C)CCCc1cc2c(cc1Cl)CCN2C(=O)Nc1ccc(-c2ccncc2)c2ccccc12 | 94% | 0 | 4
CC(C)CCN1CCC(Oc2ccc(NC(=O)c3ccc4ncccc4c3)cc2Cl)C1.O=C(O)C(F)(F)F (configuration not stated) | 95% | 14 | 33
CC(C)(C)c1ccc(CN2CCCCC(NC(=O)c3cc(-c4cccc(Cl)c4)cs3)C2)cc1.O=C(O)C(F)(F)F (configuration not stated) | 96% | 60 | 11
CC(C)CNCc1ccc(-c2cccc(CN(C(=O)NCCc3ccccc3)C3CCN(Cc4ccccc4)CC3)c2)cc1.O=C(O)C(F)(F)F | 100% | 94 | 91
Fc1ccc2[nH]c(-c3ccc(-c4ccc(CN5CCN(c6cnccn6)CC5)cc4)s3)nc2c1.O=C(O)C(F)(F)F | 99% | 98 | 45
COc1ccc2nccc([C@@H](O)CN3CCC(NCc4cc5ccc(Cl)cc5[nH]4)CC3)c2c1.O=C(O)C(=O)O | 99% | 61 | 30
CC(C)[C@H](NC(=O)NC1CCC(CCN2C3CCC2CC(OC(=O)C(CO)c2ccccc2)C3)CC1)C(O)(c1ccccc1)c1ccccc1 (some centres not stated) | 90% | 4 | 17
Cc1cc2ccccc2c(CON2C(=N)N=C(N)NC2(C)C)c1C.Cl | 93% | 31 | 65
COCCOc1ccc(Nc2nccc(-c3c(-c4cccc(NC(=O)c5c(F)cccc5F)c4)nn4ccccc34)n2)cc1F | 90% | 60 | 62
CC(C)NCc1ccc(-c2cccc(NC(=O)c3ccc(Cl)cc3)c2)cc1.O=C(O)C(F)(F)F | 100% | 82 | 20
O=C(O)C(F)(F)F.c1cncc(CCNCc2ccc(-c3ccc(-c4nc5ccccc5[nH]4)s3)cc2)c1 | 100% | 99 | 35

SMILES | Inhibition (Plasmodium falciparum [1]) | Inhibition (Plasmodium falciparum [2]) [%] | Inhibition (HepG2) [%]
CC(=O)N(Cc1ccc(CC(C)NCCc2cccc(Cl)c2)cc1)Cc1ccc(CC(C)NCCc2cccc(Cl)c2)cc1 (configuration not stated) | 100% | 94 | 98
CC(=O)C1=NN(c2ccc(C)cc2)C(c2cccs2)N1c1ccccc1 (configuration not stated) | 89% | 64 | 0
COc1ccc(-c2ccccc2CNc2nc(NCCc3ccc(O)cc3)nc(N3CCNCC3)n2)cc1.O=C(O)C(F)(F)F | 86% | 3 | 48
COc1ccccc1CCNc1ncc(F)c(N[C@@H](Cc2ccccc2)C(=O)NCCc2ccccc2)n1.O=C(O)C(F)(F)F | 90% | 83 | 7
CC(C)(C)OC(=O)NCc1ccc(Nc2nnc(-c3ccc(OCC(=O)NCc4ccc(C(C)(C)C)cc4)c([N+](=O)[O-])c3)o2)cc1 | 96% | 82 | 10
COc1ccc(Nc2ncc3c(-c4cccc(NC(=O)Cc5cccnc5)c4)c[nH]c3n2)cc1OC | 98% | 85 | 27
CCCCc1ccccc1NS(=O)(=O)c1ccc(OC)c(N2CCNCC2)c1.Cl | 91% | 2 | 6
CO/C(=C\C=C\c1cc2cc(Cl)c(Cl)cc2[nH]1)C(=O)NCCCN1CCC(c2ccccc2)CC1 | 100% | 92 | 33
CCc1c(C(=O)NC2CCC(N3CCC(c4ccccc4OC)CC3)CC2)[nH]c2ccc(Br)cc12 (configuration not stated) | 100% | 98 | 85
CCCc1cc(NCC)nc(Nc2ccc(C)cc2)n1 | 95% | 16 | 22
Cc1cccc2nc(-c3cccc(-c4ccc(NC(=O)Cc5ccccn5)cc4)c3)[nH]c12 | 94% | 57 | 25
COc1ccc(CN(C)CCCOc2ccc(NC(=O)C=Cc3ccc(C(C)(C)C)cc3)cc2)cc1OC | 100% | 87 | 14
Cc1nc2ccc(NC(=O)c3cc(S(=O)(=O)N(C)C)ccc3Cl)cc2s1 | 91% | 77 | 20
O=C(Cn1c(CCc2cccc(F)c2F)nc(=O)c2ccccc21)N(CCN1CCCCC1)Cc1ccc(-c2ccc(C(F)(F)F)cc2)cc1.O=C(O)C(O)C(O)C(=O)O | 100% | 89 | 32
C[C@@H](N/C(=N\c1ccccc1Cl)Nc1ccc(C#N)cc1O)c1ccc(Br)cc1 | 98% | 70 | 33
CCCC(=O)NC(c1ccc(C(C)C)cc1)c1ccc2cccnc2c1O (configuration not stated) | 90% | 37 | 50
Cc1ccc(CON2C(N)=NC(N)=NC23CCCCC3)c2ccccc12.Cl | 98% | 56 | 57
CCOc1cccc2nc(NCCCNCc3ccc(Cl)c(Cl)c3)cc(NCCCNCc3ccc(Cl)c(Cl)c3)c12 | 98% | 58 | 96
COC(=O)c1ccc(N2CCN(CCCCNC(=O)c3ccc(NC(=O)c4ccc(Cl)cc4)cc3)CC2)c(OC)c1 | 82% | 1 | 11
COc1ccc2c(=NN=Cc3cccc(C)n3)cc(-c3ccccc3)[nH]c2c1 | 97% | 25 | 0

SMILES | Inhibition (Plasmodium falciparum [1]) | Inhibition (Plasmodium falciparum [2]) [%] | Inhibition (HepG2) [%]
O=C(NCc1ccc(Cl)c(Cl)c1)c1ccc(-c2nc3ccc(F)cc3[nH]2)cc1 | 93% | 9 | 0
COc1ccc2nccc([C@@H](O)CN3CCC(NCc4cc5sccc5nc4C(F)(F)F)CC3)c2c1.O=C(O)C(=O)O | 89% | 67 | 22
CN(Cc1cccc(C#N)c1)C1CCN(c2cc(NC(=O)c3ccc(F)cc3)ccn2)CC1.O=C(O)C(F)(F)F | 97% | 23 | 4
Clc1ccc(Nc2nc3ccc(Cl)cc3nc2Nc2ccc(Cl)cc2)cc1 | 99% | 99 | 79
COc1ccccc1CNc1ccnc(NCCc2cccc(C(F)(F)F)c2)n1 | 93% | 68 | 39
CCn1c(-c2nonc2N)nc2c(-c3cccc(NC(=O)Nc4ccccc4Cl)c3)ncc(OCCCN)c21.O=C(O)C(F)(F)F | 99% | 74 | 2
CC(C)(C)c1ccc(CN2CCC(CNC(=O)c3cc(-c4ccccc4C(F)(F)F)cs3)C2)cc1.O=C(O)C(F)(F)F (configuration not stated) | 92% | 11 | 61
O=C(O)C(F)(F)F.S=C(Nc1cccc(Cl)c1)NC1CCN(c2ccnc3cc(Cl)ccc23)C1 (configuration not stated) | 100% | 89 | 16
CNC(=O)c1cc(Nc2nnc(-c3ccc(C)c(S(=O)(=O)NC4CCCCC4)c3)c3ccccc23)ccc1OC | 87% | 61 | 0
CC(C)CCN1CCCN(Cc2ccc(C(=O)Nc3ccc(C(C)(C)C)cc3)cc2)CC1.O=C(O)C(F)(F)F | 92% | 12 | 49
Cc1cc(N(C)C2CCN(CC3CCCCC3)C2)nc(Nc2ccc(Br)cc2)n1 (configuration not stated) | 98% | 38 | 14
CCN1CCN(CCCNc2ccnc3cc(Cl)ccc23)CC1.Cl | 100% | 77 | 7
CCN(CC)c1nc(Nc2cc(C)ccc2C)nc(Nc2ccccc2O)n1 | 100% | 99 | 0
Oc1ccc(Nc2ccnc3cc(Cl)ccc23)cc1 | 100% | 97 | 0
Cc1ccc(NC(=O)NC2CCN(c3ccnc4ccccc34)CC2)cc1.O=C(O)C(F)(F)F | 97% | 52 | 21
COc1ccc2nccc([C@@H](O)CN3CCC(NCCOc4ccc(F)cc4Cl)CC3)c2c1.O=C(O)C(=O)O | 99% | 85 | 1
Cl.FC(F)(F)c1ccc2c(NCCNc3ccnc4cc(C(F)(F)F)ccc34)ccnc2c1 | 100% | 100 | 21
O=C(NC1CCN(Cc2ccccc2)CC1)c1ccc(-c2nc3cc(Cl)c(F)cc3[nH]2)cc1 | 100% | 100 | 13
COc1cc(-n2cnc3cc(-c4ccc(Cl)cc4)sc3c2=O)ccc1OCCN1CCC(c2cccc(NC(C)=O)c2)CC1.O=C(O)/C=C\C(=O)O | 99% | 80 | 61
